Only some compounds are listed: those with a hit (about 1.7% of all), similar ones and a draw of the others.
hERG WT inh: blocks the wildtype human KCNH2 potassium channel; Q12809; U2OS, BacMam KCNH2, thallium flux FluxOr; hits give low values; activity change, % at 1.84 µM; actives 0.37% (n = 340,000); AID 720551;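 active = maximum activity change below -70%; inconclusive = maximum activity change between -70% and -50%; inactive = maximum activity change above -50%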
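U2OS cells were transduced with wild-type KCNH2 virus (2.03 x 10^8 / mL) for 4 h at room temperature, then cultured overnight at 37 C. Thallium flux was read with FluxOr dye. Rate constants were normalized to DMSO controls.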
TRHR enhancer: allosteric enhancers of human TRH receptor | TRHR cells, fluo-8 calcium fluorescence, EC20 TRH enhancement | P34981 | actives 0.66% (n = 360,000) | AID 493056 | enhancement, % at 2 µM; in the data active = enhancement above about 30%
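Enhancer read-out: after compound pinning and an initial kinetic agonist-mode read, an EC20 of TRH (10 nM final) was injected and fluo-8 calcium signal (Ex 480/Em 530) followed at 1 s/cycle for 100 cycles in TRHR-expressing cells.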
KCNH2 3.1 inh: KCNH2 3.1 (human) potassium channel inhibition; activity change, % (tested at about 1.8 µM); U2OS KCNH2 3.1, thallium flux FluxOr; hits give low values; actives 0.95% (n = 340,000);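 active = maximum activity change below -70%; inconclusive = maximum activity change from -70% to -50%; inactive = maximum activity change above -50%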;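 also: thallium influx rate constant from kinetic fluorescence after stimulation buffer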
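Steps: virus added to U2OS suspension (4 h, RT, dark); medium with 10% FBS added, cells plated, 37 C overnight; FluxOr/Red40 loading buffer 45 min RT; stimulation buffer, 2 min kinetic read; rate constant normalized.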
TRPML1 agonist: human mucolipin-1 channel agonism | TRPML1-expressing cells, Ca2+ dye fluorescence, FDSS | Q9GZU1 | activation, % (test concentration not listed) | AID 624414 | actives 0.12% (n = 410,000); in the data active = activation above about 50%; inconclusive = mostly about 30% to 49%
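In this qHTS format, compounds were pin-transferred onto Ca8-dye-loaded TRPML1-DL cells induced with Tet overnight, and intracellular Ca2+ fluorescence was recorded kinetically for 110 s after a 10 s baseline. A subsequent 4uM final 54-4 (EC80) addition followed by a second 110 s read served as the antagonist phase.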
TRHR ag: TRH receptor (human) agonism. TRHR cells, calcium flux fluo-8, FDSS agonist mode. activation, % at 2 µM. actives 0.18% (n = 360,000). AID 493084; in the data active = activation above about 30%
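TRHR-expressing cells, plated overnight in medium with 10% serum, were loaded with fluo-8 calcium dye at room temperature. After a 10 s baseline, library compound was pin-added and calcium release was recorded kinetically (ex 480/em 530) as agonist response.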
TRPML1 blocker: human mucolipin-1 channel inhibition; Q9GZU1; actives 0.02% (n = 390,000); TRPML1-inducible cells, Ca2+ dye fluorescence, FDSS; hits give low values; inhibition of EC80 agonist-evoked calcium signal; activity change, negative = inhibition, % (test concentration not listed); in the data active = activity change below about -50%; inconclusive = between about -30% and that limit;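 also: stimulus is agonist 54-4 at its EC80 concentration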
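TRPML1-DL cells, Tet-induced overnight (~16 h, 37 °C) at 1,500 cells/well, were loaded with Ca8 no-wash dye plus quencher for 45-90 min at room temperature. Compounds were pinned during FDSS kinetic reading; agonist 54-4 at EC80 (4 uM final) then added.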
A number is an active result; . = inactive; ? = inconclusive; / = no result shown.

SMILES	hERG WT inh	TRHR enhancer	KCNH2 3.1 inh	TRPML1 agonist	TRHR ag	TRPML1 blocker
Cc1ccc(S(=O)(=O)N(C)c2ccc(OCC(=O)OCc3nnc(-c4ccccc4)o3)cc2)cc1	.	/	-88	.	/	.
Cc1ccc(NC(=O)C(=O)NCCN2CCN(Cc3ccc([N+](=O)[O-])cc3)CC2)cc1	-82.2	.	-108.1	.	.	.
CC(=O)Nc1sc(N/N=C\c2ccccc2F)nc1-c1cccs1	.	36	.	.	.	.
O=C(c1ccc([N+](=O)[O-])cc1)N(Cc1ccc(Cl)cc1Cl)N1C(=O)CCCC1=O	.	.	.	.	.	.
COc1ccc(-c2c[n+]3c4n2CCCCC4=C(c2ccc(Br)cc2)C3)cc1	.	.	-169	.	.	.
Cc1ccc(-c2nnn(CC(=O)N(CC(=O)NC3CCCC3)c3ccc(F)cc3)n2)o1	-74	.	.	.	.	.
O=C(c1cc2cc(F)ccc2[nH]1)N(Cc1cccnc1)CC1CCCN(C2CCCCC2)C1 (centres undefined)	.	.	-109	.	.	.
Cc1onc(-c2c(F)cccc2Cl)c1C(=O)NNC(=O)C1CCN(Cc2ccccc2)CC1	.	.	-102	.	.	.
COc1ccc(CN2CCn3ncc(C(=O)Nc4cccc(C)c4)c3C2=O)cc1	.	.	.	.	.	.
CCCCCc1ccc(-c2cn(Cc3ccc4c(c3)C(=O)c3ccccc3C4=O)nn2)cc1	/	/	/	.	/	/
COc1ccc(Cl)cc1NC(=O)NC1CCCCC1	.	32	.	.	.	.
CC(C)(C)n1ncc2c(=O)n(Cc3c(F)ccc(F)c3Cl)cnc21	/	/	/	.	/	.
O=S(=O)(c1ccc(Cl)cc1)N1CCC(O)(CN2CCN(Cc3ccccc3)CC2)CC1	.	.	-73	.	.	.
COC(=O)c1ccc(CN(Cc2ccc(C(=O)OC)o2)C(C)(C)C)o1	.	37.1	.	.	.	.
COc1ccc(Cl)cc1NC(=O)c1cc(-c2ccccc2O)n[nH]1	.	.	.	.	.	.
O=[N+]([O-])c1ccc(Sc2nc3ccccc3o2)c([N+](=O)[O-])c1	.	30	.	.	.	.
C#Cc1ccc(CN2CCN(CCCc3ccccc3)C(CCO)C2)cc1 (centres undefined)	.	.	-71.9	.	.	.
CCCCNC(=O)C1CCCN(Cc2nc(-c3ccc(Cl)cc3)oc2C)C1 (centres undefined)	/	.	/	.	.	.
Nc1cc2[nH]c(=O)c3ccccc3c2cc1Br	.	/	.	.	/	.
O=C(COC(=O)C1CCCN1C(=O)c1cccs1)c1ccccc1 (centres undefined)	.	.	.	.	.	.
O=C(COC(=O)COc1cccc(Br)c1)Nc1c(Cl)cccc1Cl	-189	.	.	.	.	.
CC(=O)Nc1cc([N+](=O)[O-])cc(NC(C)=O)c1NC(C)=O	/	/	/	.	/	/
O=C(CNC(=O)c1ccncc1)N/N=C/c1ccc(Br)cc1	.	.	-109	.	.	.
COc1ccc([C@H]2C[C@@H](O)[C@H](n3cc(COC(=O)c4ccccc4)nn3)CN2CC2CCCCC2)cc1	.	/	.	.	/	.
O=C(NCc1ccccc1Cl)c1ccc(CS(=O)(=O)c2ccccc2)o1	.	.	.	.	.	.
SMILES	hERG WT inh	TRHR enhancer	KCNH2 3.1 inh	TRPML1 agonist	TRHR ag	TRPML1 blocker
CCN1/C(=C/c2ccc3cc(C)ccc3[n+]2CC)Sc2ccc3sccc3c21	.	/	.	/	/	/
CN(C)c1ccc(C(=O)/C=C/c2ccc(Br)cc2)cc1	/	.	.	.	.	.
COc1ccc(/C(=C/Nc2cccc(Br)c2)C(C)=O)cc1OC	.	41	.	.	.	.
O=C(CCCN1C(=O)/C(=C\c2ccccc2)SC1=S)Nc1ccc(O)cc1C(=O)O	.	.	-116	.	.	.
Cc1ccc(S(=O)(=O)N2CCN(C(C)C(=O)NCC(C)c3ccccc3)CC2)cc1 (centres undefined)	.	/	.	.	/	.
CCn1cc(C(=O)OCC(=O)N(C)C2CCS(=O)(=O)C2)c(=O)c2ccc(C)nc21 (centres undefined)	.	31	.	.	.	.
COCCNc1nc(Nc2ccc(C#N)cc2)c2sccc2n1	/	/	/	.	/	/
CC(C)(C)c1ccc(C(=O)NCC(=O)OC(C(=O)Nc2cc(C(F)(F)F)ccc2Cl)c2ccccc2)cc1 (centres undefined)	/	.	/	/	.	/
COc1ccc(-c2ccc(OC)c(C3C4C=CCCC4(C)C(=O)N3Cc3ccccc3)c2)cc1 (centres undefined)	/	/	/	.	/	.
CCOCCCN(C)C1CCN(C(=O)c2oc3ccccc3c2NC(=O)Cc2ccc([N+](=O)[O-])cc2)CC1	-102	.	-100	.	.	.
COc1cc(C(=O)NCc2nc(C)cs2)ccc1OC1CCN(C(C)=O)CC1	.	.	-76	.	.	.
Cc1cc(C)cc(-n2c(SCC(=O)N3CCCCCC3)nc3c([nH]c4ccccc43)c2=O)c1	/	.	/	.	.	.
O=C(Nc1c(C(=O)N2CCN(c3ccccn3)CC2)oc2ccccc12)c1ccc([N+](=O)[O-])cc1	?	.	-105	.	.	.
COc1cccc(N2CCN(CC(=O)NC(=O)NC3CCCCC3)CC2)c1	.	.	.	.	.	.
COc1cccc2c(=O)c3c(cnn3C)n(C)c12	.	.	.	.	.	.
COc1ccccc1C(=O)Nc1ccc(-c2nnc(SCC(=O)O)n2C)cc1	.	.	.	.	.	.
COc1ccc(N=Cc2sc(O)c3ccccc23)cc1	.	.	.	84	.	.
Cc1ccc(-c2csc(NC(=O)c3cccc(S(=O)(=O)N4CCN(C)CC4)c3)n2)cc1	.	.	-79	.	.	.
O=C(N/N=C/c1cccs1)c1n[nH]c2c1CCCC2	.	.	.	.	.	.
Cc1ccc(S(=O)(=O)NCc2ccc(N3CCN(C(=O)OC(C)(C)C)CC3)cc2)cc1	.	.	.	.	.	?
N=C(N)SCc1ccc(Cl)cc1Cl	.	.	.	.	.	.
CCN1/C(=C/c2ccc3cc(C)cc(C)c3[n+]2CC)Sc2cc(C)ccc21	.	35	.	.	.	.
O=[N+]([O-])c1ccc(O/N=[N+](\[O-])N2CCN(c3ccccc3)CC2)c([N+](=O)[O-])c1	/	/	/	.	/	.
Cc1ccccc1C(=O)N1CCN(c2ccc(NC(=O)c3ccc4c(c3)OCCO4)cc2)CC1	.	.	/	.	.	.
C1=Nc2ccccc2/C1=C/c1ccccc1	/	/	/	.	/	/
